HUVEC tox TNFa: cytotoxicity in TNFa-stimulated HUVEC, primary screen, cytotoxicity control for VCAM1 expression modulator project, imaging, Hoechst nuclei count; cell count reduction, % at 2 µM; actives 0.17% (n = 93,000); HUVEC TNFalpha-stimulated, Hoechst cell count; AID 848, 2007;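 active means cell count reduction exceeding the screen mean by over 5 SD, scaled to untreated wells per plate, cut at about 78% in these data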;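 further: cells counted after 24 h of TNF alpha exposure following the 1 h pretreatment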
VCAM1 TNFa inh: inhibitors of TNFa-induced VCAM1 expression, primary screen, imaging, HUVEC, TNFa stimulus, immunofluorescence; HUVEC TNFa-induced VCAM-1 immunofluorescence, high-content imaging; inhibition, % at 2 µM; actives 0.48% (n = 95,000); AID 802, 2007;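 active means inhibition above the batch mean plus 3 SD, with images confirmed as a hit by eye, cut at about 37% in these data; inconclusive means inhibition above that limit but hit not confirmed in images; inactive means inhibition not above that limit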
E-sel TNF inh: E-selectin induction blockers in HUVEC – imaging, immunofluorescence, high content, primary screen | HUVEC TNFa-induced E-selectin immunofluorescence | actives 0.71% (n = 120,000) | inhibition, % at 2 µM | AID 1246, 2008;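 active means inhibition above the batch mean plus 3 SD, and confirmed as a hit on visual image review, cut at about 43% in these data; inconclusive means passes the inhibition cutoff but fails visual image review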
F-actin modifier: modifiers of F-actin cytoskeleton organization, primary screen, imaging, HUVEC, phalloidin staining, high-content imaging | HUVEC TNFa F-actin phalloidin imaging | inhibition, % at 2 µM | actives 0.18% (n = 91,000);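 active means inhibition above the batch mean plus 3 SD and confirmed as a hit by visual image inspection, cut at about 30% in these data, passing the limit was not always enough; inconclusive means above the inhibition threshold but rejected on visual inspection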
A number is an active result; n = inactive; u = inconclusive; x = not tested or not shown. The list is not random: actives were taken first. Their share in the collection is about 1.2%.

SMILES | HUVEC tox TNFa | VCAM1 TNFa inh | E-sel TNF inh | F-actin modifier
CCN(/N=C/c1ccc(Cl)cc1)c1cc(=O)n(C)c(=O)[nH]1 | x | x | 62 | x
CCOC(=O)/C(C#N)=C1/C=Cc2ccccc2N1CC | x | x | 53.1 | x
Cc1ccc(-c2nnc(CSc3nc(C(C)C)nc4sc(C)c(C)c34)o2)cc1 | n | n | n | n
CC12CCC3(CO)COC(c4ccccc4O1)C2C3 (stereo unspecified) | x | x | 55.2 | x
COc1cc(C(=O)N(Cc2ccco2)Cc2cc3ccccc3[nH]c2=O)cc(OC)c1OC | n | n | x | 35
Cc1cc(N2CCOCC2)nc(N)n1 | x | x | n | x
O=C(OCC#CCSc1nnc(-c2ccccc2)o1)c1ccco1 | x | x | n | x
CCOc1ccccc1/C=N/Nc1ccccc1[N+](=O)[O-] | n | 58.8 | n | n
CCc1ccc(C(=O)/C=C/c2ccc([N+](=O)[O-])o2)cc1 | n | 49 | n | n
C=CCCCOc1ccc(C(=O)O)cc1 | n | 76 | n | n
COc1cc(-c2nnc(COc3ccc4ccccc4c3)o2)cc(OC)c1OC | n | n | 100.0 | n
COC(=O)c1nnn(-c2ccccc2)c1N | x | n | n | n
COCCOC(=O)c1[nH]c2c(c1C)C(=O)CC(c1ccccc1)C2 (stereo unspecified) | n | 56 | n | n
COC(=O)c1cc(=O)n(C2CC2)c(=NC2CC2)s1 | n | n | x | n
CCC(=O)Nc1ccc(C(=O)NCCCn2ccnc2)cc1 | x | x | n | x
C=CCc1ccc(OCCOCCOc2cccc3ccc(C)nc23)c(OC)c1 | n | n | n | n
O=C(COc1ncnc2cc([N+](=O)[O-])ccc12)NCc1ccc2c(c1)OCO2 | n | n | n | n
COc1ccc(NC(=O)/C(Cl)=C(/Cl)S(=O)(=O)Cc2ccc(C)cc2)cn1 | n | 50.7 | 72.0 | n
CC(=O)Nc1nc(C)c(-c2csc(Nc3cccc([N+](=O)[O-])c3)n2)s1 | n | n | n | n
COc1ccccc1-c1cn(S(=O)(=O)c2ccc(C)cc2)nc1N | n | 91 | n | n
CC1(C)NC(=O)N(CCCCOc2cccc(C(F)(F)F)c2)C1=O | x | x | n | x
O=C(c1cccc(F)c1)N1CCN(S(=O)(=O)c2ccc(C(F)(F)F)cc2)CC1 | n | n | 83 | n
COC1(c2ccccc2)NC(=S)NN=C1c1ccccc1 (stereo unspecified) | 100 | u | n | u
COc1ccc(NC(=O)/C(Cl)=C(/Cl)S(=O)Cc2ccccc2Cl)cn1 (stereo unspecified) | x | x | 100.0 | x
Cc1cccc(NC(=O)CSc2nc3ccc(NC(=O)CSc4nnnn4-c4ccccc4)cc3s2)c1C | n | 43.5 | n | n
SMILES | HUVEC tox TNFa | VCAM1 TNFa inh | E-sel TNF inh | F-actin modifier
CCOC(=O)c1nnc(-c2ccc(C)cc2)nc1Oc1ccccc1Cl | n | n | n | n
CS(=O)(=O)N(CCc1ccccc1)CC(=O)Nc1ccccc1 | x | x | n | x
C=C(C)CC(NCCc1ccccc1)c1ccco1 (stereo unspecified) | x | x | 71.6 | x
COc1cc(C2Nc3ccc4ncccc4c3C3=C2C(=O)CCC3)cc(OC)c1O (stereo unspecified) | n | 91 | n | n
COC(=O)CSc1nnc(-c2cccc(NC(=O)c3ccc(C)cc3)c2)n1C | n | n | n | n
CC(C)c1ccc(/C=C(\c2nc3ccccc3[nH]2)S(=O)(=O)c2ccccc2)cc1 | x | x | n | x
COc1ccc2nc(SCc3nc(N)nc(Nc4ccccc4)n3)[nH]c2c1 | n | n | 95 | n
CCCCOc1ccc(-c2cc(C(F)(F)F)c(C#N)c(SCC(=O)O)n2)cc1 | x | x | n | x
CC1CN(S(=O)(=O)c2cccc(-c3cn4ccccc4n3)c2)CC(C)O1 (stereo unspecified) | n | n | n | n
Nc1nnnn1/N=C/C(Br)=C/c1ccccc1 | n | 54 | n | n
COc1cc(NC(=S)NC(C)=O)ccc1NC(=O)C(C)C | 95 | n | x | n
Cc1ccc(NC(=O)c2ccc(CSc3ccccn3)cc2)cc1 | n | n | n | n
CCn1c(COc2c(C)cccc2C)nnc1SCC(=O)N1CCN(c2ccccc2)CC1 | n | n | n | n
COc1ccc(/C=N/OCC(=O)N2CC3(C)CC2CC(C)(C)C3)cc1 (stereo unspecified) | n | n | n | n
COCC(C)NC(=O)c1noc2c1CCc1cc(OC)ccc1-2 (stereo unspecified) | x | x | n | x
Cc1cccc(NC(=O)Nc2ccc(C#N)cc2)n1 | x | x | 54.5 | x
O=Cc1ccc2oc3nc4n(c(=O)c3c(=O)c2c1)CCCS4 | n | n | n | n
CCOC(=O)c1ccccc1Nc1cc(C)nc2nc(C)nn12 | x | x | n | x
Cc1cc(C)cc(NC(=O)c2ccc([N+](=O)[O-])o2)c1 | x | x | 76 | x
CCSc1nnc(-c2cccs2)o1 | n | n | 100.0 | n
CNS(=O)(=O)c1cc(N)ccc1C | x | x | n | x
CCN(CC)c1ccc(C2=NNC(=O)CC2C)cc1[N+](=O)[O-] (stereo unspecified) | n | 78 | n | n
Oc1ccccc1Nc1nc(NCC2CCCO2)c2ccccc2n1 (stereo unspecified) | n | n | 65.0 | n
O=C(NNC(=O)c1ccc([N+](=O)[O-])o1)c1ccccc1 | n | n | n | n
Cc1cc(C)c2c(CN3CCN(C/C=C/c4ccccc4)CC3)cc(=O)oc2c1 | n | n | n | n
SMILES | HUVEC tox TNFa | VCAM1 TNFa inh | E-sel TNF inh | F-actin modifier
Cc1ccc(CS(=O)(=O)Cc2ccc(C(=O)NCc3ccco3)o2)cc1 | n | n | n | n
CCc1n[nH]c(=S)n1/N=C/c1ccc2c(c1)OCO2 | n | n | n | n
CCOC(=O)CCc1nc2ccccc2[nH]c1=O | n | n | 63 | n
COc1ccc(/C(C)=N/OCC(=O)N2CC3(C)CC2CC(C)(C)C3)cc1 (stereo unspecified) | x | x | 94 | x
COC(=O)c1nnn(-c2ccc(Cl)c(Cl)c2)c1C(=O)OC | x | x | 73 | x
COc1cccc(C(=O)Nc2c(C)n[nH]c2C)c1 | n | n | x | n
CCOc1cc(/C=C2\C(=O)N(c3ccc(C(N)=O)cc3)N=C2C)ccc1OC(=O)c1cccs1 | n | n | n | n
CCCCSc1nc(C)cc(SCC(=O)N/N=C/c2cccc(OC)c2O)n1 | n | 44 | n | n
CCOc1ccc(OCC)c(NC(=O)CN(c2ccc(C)cc2)S(=O)(=O)c2c(C)noc2C)c1 | n | n | x | n
COc1ccccc1N(Cc1ccccc1)S(=O)(=O)c1cccc(C(=O)Nc2ccc(C(C)=O)cc2)c1 | x | x | 65.3 | x
CCCC(C(=O)NC1CCCC1)N(CCCN1CCOCC1)C(=O)c1snc(C(N)=O)c1N (stereo unspecified) | n | 78 | x | n
O=C(c1ccc(N2CCOCC2)cc1)c1cccs1 | n | n | x | n
COCCCNC(=O)CN(Cc1ccc(Cl)cc1)S(C)(=O)=O | 97 | x | n | n

Screening results deposited in PubChem by Columbia University Molecular Screening Center.
